Screening data: PubChem BioAssay, National Center for Advancing Translational Sciences (NCATS)
nsP2pro inh – inhibitors of chikungunya virus nsP2 protease; FRET peptide cleavage, nsP2pro, fluorescence 1 h; Potency, µM (series often up to 24.9 µM), without a hit: at the top dose activity change, negative = inhibition, actives largely listed as inhibitors; Q8JUX6; 31,000 tested, 1.1% active; AID 1964107; further: nearly all actives have a fitted effect of over 60% in size
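Enzyme 150 nM, substrate 2.5 uM (both final); Tris-HCl 10 mM pH 8.0 + 0.01% Tween 20; cpd up to 25 uM, 7 pts; 15 min preinc., 1 h RT; fluorescence ex 525/em 598.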
nsP2 cell sec – inhibits CHIKV nsP2 protease in cells; shares compounds with nsP2pro inh; 450 tested, 10% active; Potency, µM (series often up to 51.1 µM), for inactives: at the highest dose activity change, negative = inhibition, most hits filed as inhibitors; cell-based CHIKV nsP2 protease reporter assay; further: nearly all actives have a fitted effect of over 70% in size
CHIKV NSP2 FL – full-length CHIKV NSP2 protease inhibition, selectivity; shares compounds with nsP2pro inh; Full-length CHIKV NSP2 protease enzymatic counterscreen; Potency, µM (series often up to 50.7 µM), for inactives: at the top dose activity change, negative = inhibition, actives largely listed as inhibitors; 410 tested, 39% active; further: nearly all actives have a fitted effect of over 65% in size
Furin counterscr – inhibits human furin in a CHIKV nsP2 protease selectivity counterscreen; shares compounds with nsP2pro inh; Recombinant human furin enzymatic counterscreen, fluorogenic substrate; Potency, µM (series often up to 50.6 µM), for inactives: at the highest dose activity change, negative = inhibition, most hits filed as inhibitors; 410 tested, 6% active; AID 1964102
Target sequence (P09958 whole entry, looked up): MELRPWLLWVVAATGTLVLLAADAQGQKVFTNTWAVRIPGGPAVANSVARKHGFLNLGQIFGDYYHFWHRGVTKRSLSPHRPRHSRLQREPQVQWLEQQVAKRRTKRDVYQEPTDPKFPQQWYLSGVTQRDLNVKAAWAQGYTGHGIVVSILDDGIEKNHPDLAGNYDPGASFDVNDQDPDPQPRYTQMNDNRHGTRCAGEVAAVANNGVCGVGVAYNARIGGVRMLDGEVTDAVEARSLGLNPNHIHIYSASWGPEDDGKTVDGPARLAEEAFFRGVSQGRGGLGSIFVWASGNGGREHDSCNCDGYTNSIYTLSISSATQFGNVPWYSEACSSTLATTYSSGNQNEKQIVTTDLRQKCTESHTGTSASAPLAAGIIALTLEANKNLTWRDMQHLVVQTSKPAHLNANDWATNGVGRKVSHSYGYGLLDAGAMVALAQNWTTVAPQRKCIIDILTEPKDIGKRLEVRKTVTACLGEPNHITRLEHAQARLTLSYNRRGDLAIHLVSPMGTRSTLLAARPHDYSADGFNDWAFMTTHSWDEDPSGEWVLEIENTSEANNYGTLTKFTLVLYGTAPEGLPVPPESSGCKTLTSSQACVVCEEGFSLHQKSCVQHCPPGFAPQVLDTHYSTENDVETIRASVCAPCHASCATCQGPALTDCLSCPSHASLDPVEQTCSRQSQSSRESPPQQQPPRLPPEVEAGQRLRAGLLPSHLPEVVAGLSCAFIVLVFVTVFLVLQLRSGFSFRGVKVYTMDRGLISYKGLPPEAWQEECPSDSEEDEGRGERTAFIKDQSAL
NS23 peptide cs – nsP2pro inhibition on native NS2/3 peptide substrate. shares compounds with nsP2pro inh. Purified CHIKV nsP2 protease, endogenous NS2/3 peptide cleavage. Potency, µM (highest dose often 51 µM), for inactives: at the highest dose activity change, negative = inhibition, actives largely listed as inhibitors. 410 tested, 34% active; further: nearly all actives have a fitted effect of over 55% in size
Papain counter – inhibits papain in a CHIKV nsP2 protease selectivity counterscreen. shares compounds with nsP2pro inh. purified papain protease activity, enzymatic inhibition. Potency, µM (top dose mostly 51 µM), for inactives: at the top dose activity change, negative = inhibition, hits mostly inhibitors. 410 tested, 5% active. AID 1964104
nsP2pro conf qHTS – confirmation of CHIKV nsP2 protease inhibitors. shares compounds with nsP2pro inh. CHIKV nsP2 protease enzymatic activity, qHTS. Potency, µM (highest dose often 25.5 µM), without a hit: at the top dose activity change, negative = inhibition, actives largely listed as inhibitors. 410 tested, 43% active. AID 1964105; further: nearly all actives have a fitted effect of over 75% in size
HCV NS3 counter – inhibits HCV NS3/4A protease in an nsP2pro selectivity counterscreen; shares compounds with nsP2pro inh; HCV NS3/4A protease biochemical counterscreen; Potency, µM (titrated, usually from 50.9 µM), most hits filed as inhibitors; 410 tested, 20% active; further: nearly all actives have a fitted effect of over 55% in size
An asterisk follows results filed as active; i = inactive; ? = inconclusive; [ ] = remark or other dose. The full list was thinned out, with hits kept by preference. The call rests on the fitted dose curve. On the % scale 0 is the no-effect control and ±100 the full control effect; potency means the concentration at half of the fitted maximal effect.

SMILES | nsP2pro inh | others
O=C(Cc1ccc(Cl)c(Cl)c1)Nc1ccc(S(=O)(=O)Nc2ccccc2)cc1 | -11%
O=[S+]([O-])(Nc1ccccc1)c1ccc(NCc2cccc(Cl)c2F)cc1 | i
CC(C)NC(=O)N1CCC2(CC1)CN(C(=O)Cc1ccc(O)cc1)CCO2 | -17%
O=C(C1CCOCC1)N1CCC(c2nc(C3CCOCC3)no2)CC1 | i
O=C(O)c1cc(O[C@@H]2O[C@H](CO)[C@@H](O)[C@H](O)[C@H]2O)ccc1O | 13%
Cc1c(Cl)cccc1NC(=O)c1cc2sccc2n1Cc1ccc(F)cc1 | 7.9µM* | nsP2 cell sec=?;CHIKV NSP2 FL=5.8µM*;Furin counterscr=-18%;NS23 peptide cs=16µM*;Papain counter=-8%;nsP2pro conf qHTS=8µM*;HCV NS3 counter=8.2µM*
Cc1cc(C)n2ncc(C(=O)Nc3ccccc3)c2n1 | -10%
COc1ccc(-c2ncc(CN3CCCC4(C3)CN(C)C(=O)O4)cn2)cc1 (centres undefined) | -8%
CS(=O)(=O)c1ncc(Cl)c(C(=O)N(Cc2ccc(Cl)cc2)Cc2ccco2)n1 | 4.8µM* | nsP2 cell sec=2.6µM*;CHIKV NSP2 FL=?;Furin counterscr=-6%;NS23 peptide cs=4.1µM*;Papain counter=2%;nsP2pro conf qHTS=2.2µM*;HCV NS3 counter=i
O=C(NC1CCCCC1)O[C@@H]1CO[C@H]2[C@@H]1OC[C@@H]2n1nnnc1-c1ccc2c(c1)OCCO2 | i
Cc1ccc2c(c1)[C@H]1CN(C)CC[C@H]1N2C(=O)CSc1nnnn1-c1ccc(Cl)cc1 | 26%
CN(C)S(=O)(=O)c1ccc(-c2nc(NCc3ccc(-c4ccnc(C(F)(F)F)c4)cc3)c3ccccc3n2)cc1 | -15%
Cc1cc(N=Nc2ccc(S(=O)(=O)Nc3ccccn3)cc2)c(N)cc1O | 36%
CC(C)CCNC(=O)[C@H](CC(C)C)NC(=O)[C@H]1O[C@@H]1C(=O)NCc1cccc(C#N)c1 | 2.5µM* | nsP2 cell sec=?;CHIKV NSP2 FL=6.5µM*;Furin counterscr=1%;NS23 peptide cs=5.8µM*;Papain counter=2.6µM*;nsP2pro conf qHTS=2.5µM*;HCV NS3 counter=i
C=C1C(=O)O[C@@H]2[C@H]3O[C@]3(C)CC/C=C(\C)CC[C@@H]12 | -5%
COc1cccc(CN2CCOCCNC(=O)CC2)c1 | -12%
CC(=O)Nc1sc2c(c1-c1nc3ccccc3s1)CN(C1COC1)C2 | i
O=C(NCc1ccc(F)cc1)c1nnc(Cc2cccc(F)c2)o1 | -14%
CCOc1ccc(-n2c(C(C)N(Cc3cccnc3)C(=O)Cc3ccc(F)c(C(F)(F)F)c3)nc3ncccc3c2=O)cc1 (centres undefined) | 31%
O=C(/C=C/N1C[C@@H]2C[C@@H]1CN2c1ccccn1)c1ccccc1O | 18%
COc1ccc(CNS(=O)(=O)c2cc3c(cc2C)N(C)CCO3)cc1 | -20%
CCCCOc1ccc(C(=O)CCN2CCCCC2)cc1 | 2.2µM* | nsP2 cell sec=?;CHIKV NSP2 FL=10µM*;Furin counterscr=?;NS23 peptide cs=13µM*;Papain counter=?;nsP2pro conf qHTS=9µM*;HCV NS3 counter=i
CC1OC(OC2C(OC3C(O[C@H]4CC[C@@]5(C)C(CC[C@]6(C)C5C(=O)C=C5C7CC(C)(C)CC(O)[C@]7(C)CC[C@]56C)C4(C)C)OC(C(=O)O)C(O)C3O)OCC(O)C2O)C(O)C(O)C1O (some centres undefined) | 2%[5.1 µM]
Cc1ccc(CN(Cc2ccco2)C(=O)c2ccc(Cl)cc2Cl)cc1 | 32%
C=C1C[C@]23C[C@H]1CC[C@H]2[C@@]12CC[C@H](O)[C@@](C)(C(=O)O1)[C@H]2[C@@H]3C(=O)O | -9%
SMILES | nsP2pro inh | others
Fc1ccc(CN2CCn3c(nnc3-c3ccncc3)C2)cc1 | -5%
O=C1c2ccccc2-c2nc3nnnn3nc21 (tested in a mixture with another compound) | ? | nsP2 cell sec=?;CHIKV NSP2 FL=?;Furin counterscr=-19%;NS23 peptide cs=0.92µM*;Papain counter=-23%;nsP2pro conf qHTS=?;HCV NS3 counter=i
O=C(O)Cc1ccc(O)c(O)c1 | ? | nsP2 cell sec=-3%;CHIKV NSP2 FL=-23%;Furin counterscr=-5%;NS23 peptide cs=?;Papain counter=-7%;nsP2pro conf qHTS=9µM*;HCV NS3 counter=8.2µM*
O=c1c(NS(=O)(=O)Cc2ccccc2)ccc2n1C[C@H]1C[C@@H]2CN(S(=O)(=O)c2ccccc2)C1 | ? | nsP2 cell sec=6%;CHIKV NSP2 FL=?;Furin counterscr=-5%;NS23 peptide cs=?;Papain counter=-3%;nsP2pro conf qHTS=?;HCV NS3 counter=?
CC(=O)c1ccc(NC(=O)OC[C@H]2C[C@@H]3CCN2C[C@@H]3c2cc(C3CCCC3)nc(-c3ccncc3)n2)cc1 | i
CCC(C)C(=O)OC1CC(O)C23C4OCC5(C(O)CC2C1(C)C(O)O4)C3C(=O)CC1(C)C(c2ccoc2)CC2OC215 (centres undefined) | -22%[10 µM]
CCN(CC)C(=O)C(c1ccccc1)N1CCN(c2ccc(NC(=O)c3ccccc3-c3cccnc3)cc2F)CC1 (centres undefined) | 1%
CCCCN1C(=O)c2ccccc2C1=O | -7%
C=C1C[C@]23C[C@@]1(O)CC[C@H]2[C@@]12C=C[C@H](O)[C@@](C)(C(=O)O1)[C@H]2[C@@H]3C(=O)O | -12%
COc1ccc(-c2cc([C@H]3CN4CC[C@H]3C[C@@H]4COC(=O)NC3CCCCC3)nc(C)n2)cc1 | i
FC(F)(F)c1ccccc1-c1nc(NCc2ccc(-c3ccccc3)cc2)c2ccccc2n1 | i
Cc1nn(-c2ccc(F)cc2)c(C)c1[C@@H]1C=C[C@@H](NCc2ccc(C(C)C)cc2)C1 | 29%[39.2 µM]
Cc1cc(F)ccc1S(=O)(=O)Nc1cc2c(C(=O)O)c(C)oc2c2ccccc12 | -25%
O=C(Cc1ccc2ccccc2c1)Nc1ccc(S(=O)(=O)Nc2nccs2)cc1 | i
O=S(=O)(Nc1cccc2ccccc12)c1ccc(NCc2cccc(Cl)c2O)cc1 | -26%
Cc1ccccc1C(C(=O)NC1CCCCC1)N(C(=O)Cn1cnc2ccccc21)c1cccc(F)c1 (centres undefined) | -3%
CN(C(=O)c1cc2nc(-c3ccco3)cc(C(F)(F)F)n2n1)c1ccc(OC(F)(F)Cl)cc1 | -25%
Cc1cc(NC(=O)c2ccco2)cc(-c2nc3ccccc3o2)c1O | -28%
N#Cc1ccc(C(=O)N2CCC3(CC2)N=C(N)c2c(F)ccc(F)c2N3)cn1 | -22%
Cc1nccn1C1(C(=O)O)CCN(Cc2ccc(-c3ccn[nH]3)o2)CC1 | -15%
COc1ccc(-n2ncc3c2CCCC3NC(=O)c2cnc(C)cn2)cc1 (centres undefined) | -7%
O=C(O)[C@H]1C[C@H](C(=O)NCc2ccccn2)CN(C(=O)CC2CCCC2)C1 | 5%
CC(C)COC(=O)N1[C@@H](c2ccco2)[C@@H](CO)C[C@]12CCCCNC2=O | ? | nsP2 cell sec=2%;CHIKV NSP2 FL=-15%;Furin counterscr=-10%;NS23 peptide cs=?;Papain counter=-4%;nsP2pro conf qHTS=-18%;HCV NS3 counter=?
Cc1ncc(Cl)cc1NCc1ccc(C(=O)N[C@@H](CC2CCCC2)C(=O)NC2CC2)s1 | -2%
C/C=C(/C)C(=O)O[C@H]1C=C(CO)C(=O)[C@H](OC(=O)/C(C)=C/CO)[C@H]1C(C)C | -14%
